TRPML1 agonist: qHTS for Agonists of the Human Mucolipin Transient Receptor Potential 1 (TRPML1); AID 624414, 2012; 410,000 tested, 0.12% active; Mucolipin-1 (Homo sapiens), Q9GZU1; TRPML1-expressing cells, Ca2+ dye fluorescence, FDSS; activation, % (test concentration not listed); in the data active means activation above about 50%; inconclusive means mostly about 30% to 49%
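Kinetic FDSS Ca2+ read in Tet-induced TRPML1-DL cells (ABD Ca8 dye plus quencher, 45-90 min RT loading): baseline, then compound, then 110 s agonist window; EC80 agonist 54-4 at 4uM final added afterwards for a 110 s antagonist window.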
TRPML1 blocker: qHTS for Inhibitors of the Human Mucolipin Transient Receptor Potential 1 (TRPML1) | Mucolipin-1 (Homo sapiens), Q9GZU1 | TRPML1-inducible cells, Ca2+ dye fluorescence, FDSS; stronger effect = lower value; inhibition of EC80 agonist-evoked calcium signal | activity change, negative = inhibition, % (no concentration beside the values) | 390,000 tested, 0.02% active | AID 624415, 2012; in the data active means activity change below about -50%; inconclusive means between about -30% and that limit;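 further: stimulus is agonist 54-4 at its EC80 concentration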
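Tet-induced TRPML1-DL cells loaded with Ca8 no-wash calcium dye were read kinetically on FDSS. Compound addition was followed by EC80 agonist 54-4 (4 uM final); inhibition was read over 110 s.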
KCNH2 3.1 inh: qHTS for Inhibitors of KCHN2 3.1: Mutant qHTS; Potassium voltage-gated channel subfamily H member 2, brain isoform KCNH2 3.1 (human); U2OS KCNH2 3.1, thallium flux FluxOr; stronger effect = lower value; activity change, % (tested at about 1.8 µM); 340,000 tested, 0.95% active;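 active means maximum activity change below -70%; inconclusive means maximum activity change from -70% to -50%; inactive means maximum activity change above -50%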;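 further: thallium influx rate constant from kinetic fluorescence after stimulation buffer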
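Steps: virus added to U2OS suspension (4 h, RT, dark); medium with 10% FBS added, cells plated, 37 C overnight; FluxOr/Red40 loading buffer 45 min RT; stimulation buffer, 2 min kinetic read; rate constant normalized.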
TRPV1 PAM: HTS Assay for Compounds that Act as Potentiators of the Vanilloid Receptor 1; potentiation, % at 8.33 µM; 320,000 tested, 0.02% active; Transient receptor potential cation channel subfamily V member 1 (Homo sapiens), Q8NER1; TRPV1-expressing cells, Fluo-8 calcium influx, capsaicin EC20 potentiation; in the data active means potentiation above about 80%; inconclusive means between about 30% and that limit
Target sequence (Q8NER1 whole entry, looked up): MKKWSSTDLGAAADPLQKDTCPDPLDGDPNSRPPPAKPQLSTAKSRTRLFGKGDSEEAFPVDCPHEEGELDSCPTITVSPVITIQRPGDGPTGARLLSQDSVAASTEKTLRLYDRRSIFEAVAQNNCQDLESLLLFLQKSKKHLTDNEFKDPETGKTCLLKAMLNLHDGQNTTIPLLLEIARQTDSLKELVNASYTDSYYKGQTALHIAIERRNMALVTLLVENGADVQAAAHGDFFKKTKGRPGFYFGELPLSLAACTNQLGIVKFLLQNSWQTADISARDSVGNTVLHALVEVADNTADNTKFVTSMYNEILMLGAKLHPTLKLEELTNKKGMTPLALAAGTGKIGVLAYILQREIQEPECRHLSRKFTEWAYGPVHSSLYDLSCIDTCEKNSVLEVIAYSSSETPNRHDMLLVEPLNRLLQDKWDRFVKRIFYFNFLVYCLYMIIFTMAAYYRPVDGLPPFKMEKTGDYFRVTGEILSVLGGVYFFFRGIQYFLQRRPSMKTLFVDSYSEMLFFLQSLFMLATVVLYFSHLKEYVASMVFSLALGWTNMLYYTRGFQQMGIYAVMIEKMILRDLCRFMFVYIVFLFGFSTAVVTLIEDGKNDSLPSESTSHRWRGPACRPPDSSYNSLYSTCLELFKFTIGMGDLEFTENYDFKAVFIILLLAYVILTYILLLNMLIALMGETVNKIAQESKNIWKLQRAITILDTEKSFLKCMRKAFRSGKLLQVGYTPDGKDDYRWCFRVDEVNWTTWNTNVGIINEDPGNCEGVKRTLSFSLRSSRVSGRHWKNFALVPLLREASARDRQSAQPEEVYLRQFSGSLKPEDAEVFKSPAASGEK
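Cells expressing TRPV1 were dye-loaded with Fluo-8 and read kinetically: 10 s baseline, 3 min after compound (agonist portion), then 2 min after EC20 capsaicin (allosteric enhancer portion). Calcium-bound dye fluorescence at 480/520 nm.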
TRPV1 ag: HTS Assay for Compounds that Act as Agonists of the Vanilloid Receptor 1; TRPV1-expressing cells, Fluo-8 calcium influx, agonist mode; AID 540275, 2011; 320,000 tested, 0.19% active; activation, % at 8.33 µM; Transient receptor potential cation channel subfamily V member 1 (Homo sapiens), Q8NER1; in the data active means activation above about 80%; inconclusive means between about 30% and that limit
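TRPV1-expressing cells were cultured overnight at 35.5C and loaded with Fluo-8 calcium dye for 40 to 90 min at room temperature. After a 10 s baseline, compound was added and calcium influx was read kinetically for 3 min (ex 480/em 520 nm).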
KCNH2 WT inh: qHTS for Inhibitors of KCHN2 3.1: Wildtype qHTS. Voltage-gated inwardly rectifying potassium channel KCNH2 (Homo sapiens), Q12809. U2OS, BacMam KCNH2, thallium flux FluxOr; stronger effect = lower value. activity change, % at 1.84 µM. 340,000 tested, 0.37% active. AID 720551, 2013;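 active means maximum activity change below -70%; inconclusive means maximum activity change between -70% and -50%; inactive means maximum activity change above -50%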
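U2OS cells were transduced with wild-type KCNH2 virus (2.03 x 10^8 / mL) for 4 h at room temperature, then cultured overnight at 37 C. Thallium flux was read with FluxOr dye. Rate constants were normalized to DMSO controls.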
Hits are given with their value. Compounds with a hit are over-represented: about 1.3% of the library has one in this group of screens.

How did Cc1cc(C)n2nc(C(=O)N3CCCC(Nc4ccc(C(C)C)cc4)C3)cc2n1 (configuration not stated) do in these assays?
TRPML1 agonist: inactive; TRPML1 blocker: inactive; KCNH2 3.1 inh: inactive; TRPV1 PAM: inactive; TRPV1 ag: 86.0; KCNH2 WT inh: inactive

How did O=C(COc1ccccc1C(=O)Nc1ccccc1)Nc1ccc(Br)cc1 do in these assays?
TRPML1 agonist: inactive

How did COc1cccc(NC(=O)CSc2nc(=O)n(Cc3cccnc3)c3c2CCC3)c1 do in these assays?
TRPML1 agonist: inactive; TRPML1 blocker: inactive

What do the screens show for `CCCCNc1c(-c2ccc(SC3CCCCC3)c(OC)c2)nc2ccc(Cl)cn12`?
TRPML1 agonist: inactive; TRPML1 blocker: inactive; KCNH2 3.1 inh: -97; TRPV1 PAM: inactive; TRPV1 ag: inconclusive; KCNH2 WT inh: inactive

How did COc1ccc(-c2csc3nc(C)nc(N4CCC(C)CC4)c23)cc1OC do in these assays?
TRPML1 agonist: inactive; TRPML1 blocker: inactive; KCNH2 3.1 inh: -137; TRPV1 PAM: inactive; TRPV1 ag: inactive; KCNH2 WT inh: inactive

What do the screens show for `O=C(CN1CCN(Cc2ccccc2)CC1)Nc1ccccc1-c1ccccc1`?
TRPML1 agonist: inactive; TRPML1 blocker: inactive; KCNH2 3.1 inh: inactive; TRPV1 PAM: inactive; TRPV1 ag: inactive; KCNH2 WT inh: -74.3

What do the screens show for `O=C(COc1ccccc1C(=O)Nc1cccc([N+](=O)[O-])c1)Nc1ccc(Br)cc1`?
TRPML1 agonist: inactive

Results for COc1ccc(CC2(CO)CCN(Cc3cnn(-c4ccccc4OC)c3)CC2)cc1 ?
TRPML1 agonist: inactive; TRPML1 blocker: inactive; KCNH2 3.1 inh: inactive; TRPV1 PAM: inactive; TRPV1 ag: inactive; KCNH2 WT inh: inactive

Results for COc1cc(CN(C(=O)COc2ccc(Cl)cc2)c2ccccn2)cc(OC)c1OC ?
TRPML1 agonist: inactive; TRPML1 blocker: inactive

Results for C=C1C=C(C(F)F)n2ncc(C(=O)N3CCN(c4ccccc4)CC3)c2N1 ?
TRPML1 agonist: inactive

Results for CC(C)NS(=O)(=O)c1cc(C(F)(F)F)ccc1/C=C/C(=O)O ?
TRPML1 agonist: inactive

What do the screens show for `Cc1ccc([N+](=O)[O-])cc1NC(=O)CCCOc1ccccc1`?
TRPML1 agonist: inactive; TRPML1 blocker: inactive; KCNH2 3.1 inh: -110; TRPV1 PAM: inactive; TRPV1 ag: inactive; KCNH2 WT inh: inactive

Results for CCCCCCC(=O)Nc1c2c(nc3ccccc13)N(C)CC2 ?
TRPML1 agonist: inactive; TRPML1 blocker: inactive; KCNH2 3.1 inh: -95.5; TRPV1 PAM: inactive; TRPV1 ag: inactive; KCNH2 WT inh: -101.3

What do the screens show for `N#CC1(Cc2ccc([N+](=O)[O-])cc2)c2ccccc2C=CN1C(=O)c1ccccc1` (configuration not stated)?
TRPML1 agonist: inactive; TRPML1 blocker: inactive; KCNH2 3.1 inh: -88.3; TRPV1 PAM: inactive; TRPV1 ag: inactive; KCNH2 WT inh: inactive

Results for COc1cc2c(cc1OC)C(C)N(CCN1C(=O)c3ccccc3C1=O)CC2 (configuration not stated) ?
TRPML1 agonist: inactive; TRPML1 blocker: inactive; KCNH2 3.1 inh: inactive; TRPV1 PAM: inactive; TRPV1 ag: inactive; KCNH2 WT inh: inactive

What do the screens show for `O=C1c2cccc3c(N4CCCCC4)ccc(c23)C(=O)N1c1ccccc1O`?
TRPML1 agonist: 57.7; TRPML1 blocker: inactive; KCNH2 3.1 inh: inactive; TRPV1 PAM: inactive; TRPV1 ag: inconclusive; KCNH2 WT inh: inactive

Results for Cc1ccc(C(=O)NC(=S)N2CC(C)OC(C)C2)cc1[N+](=O)[O-] (configuration not stated) ?
TRPML1 agonist: inactive; TRPML1 blocker: inactive; KCNH2 3.1 inh: -91; TRPV1 PAM: inactive; TRPV1 ag: inactive; KCNH2 WT inh: inactive
